{"source": "PubChem BioAssay AID504850", "about": "(National Center for Advancing Translational Sciences (NCATS), 2011)", "note": "Among all 2,300 compounds or so, about 1,200 (52%) were called active. About 34% were inconclusive and are not listed. Calls follow the shape of the dose curve; as a rule, active = well fitted inhibition curve with a large enough effect; inconclusive = small, poorly fitted or top-dose-only effect, or effect the other way; inactive = no such curve, though single readings can be large or run the other way. So high a share suggests a set chosen from earlier hits. This is one part of the list. Potency is read from the fitted curve at half-maximal effect.", "data": [{"test": "Confirmation screen for delayed death inhibitors of the malarial parasite plastid, 48 hour incubation; also: nearly all actives have a fitted effect of over 65% in size", "settings": "P. falciparum-infected erythrocytes, luciferase growth; series mostly up to 28.7 µM", "procedure,_shortened": "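Erythrocytes infected with luciferase-expressing P. falciparum (2% hematocrit, 0.1% parasitemia) incubated with compounds 48 hours at 37 C, 5% CO2, in RPMI/Albumax. Growth inhibition scored as reduced luminescence after detection reagent.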", "values": [{"compound": "CCSc1nnc(N2C(=O)c3ccc(C(=O)c4ccc(C(=O)O)cc4)cc3C2=O)s1", "Potency": "inactive"}, {"compound": "Cc1[nH]c2ccccc2c1/C=N/NC(=O)CNC(=O)Cc1ccccc1", "Potency": "inactive"}, {"compound": "CCOC(=O)c1c(-c2ccc(-c3ccccc3)cc2)csc1NC(=O)c1cccc(N2C(=O)CCC2=O)c1", "Potency": "5.01 µM (active)"}, {"compound": "Cc1ccc(S(=O)(=O)N2CCC(C(=O)Nc3ccc(S(=O)(=O)N4CCCC4)cc3)CC2)cc1C", "Potency": "14.1 µM (active)"}, {"compound": "O=C(C[n+]1cccc(CNC(=O)c2ccc(OC(F)F)cc2)c1)Nc1ccc(SC(F)F)cc1", "Potency": "5.62 µM (active)"}, {"compound": "O=C(CNC(=O)c1ccco1)OCC(=O)c1ccccc1", "Potency": "inactive"}, {"compound": "Cc1ccc(OCCSCc2nnc(NC(=O)Nc3cccc(Cl)c3)s2)cc1", "Potency": "2.82 µM (active)"}, {"compound": "COc1ccc(-c2cn(-c3ccccc3)c3[n+]2CCS3)cc1", "Potency": "3.16 µM (active)"}, {"compound": "COC(=O)c1ccc(C2N=C(c3cccs3)CC(c3ccccc3O)N2)cc1", "note": "(stereo unspecified)", "Potency": "8.91 µM (active)"}, {"compound": "O=c1[nH]c(NCc2ccccc2)nc2c1CCC2", "Potency": "inactive"}, {"compound": "O=C(CSc1nnc(-c2ccco2)o1)N1c2ccccc2CCc2ccccc21", "Potency": "10 µM (active)"}, {"compound": "COc1ccc(C)cc1NC(=O)CSCc1ccccc1C", "Potency": "12.6 µM (active)"}, {"compound": "O=C(Nn1c(COc2ccccc2)nc2ccccc2c1=O)C(Cl)(Cl)Cl", "Potency": "inactive"}, {"compound": "COc1ccc(S(=O)(=O)N2CCC(C(=O)Nc3ccccc3N3CCCCC3)CC2)cc1OC", "Potency": "11.2 µM (active)"}, {"compound": "O=S(=O)(c1cccs1)N1CCN(c2ccnc3cc(Cl)ccc23)CC1", "Potency": "5.01 µM (active)"}, {"compound": "O=C(CC(SCCO)c1ccc(F)cc1)c1ccco1", "note": "(stereo unspecified)", "Potency": "inactive"}, {"compound": "CSc1c(CC(=O)Nc2ccccc2)n(C)c2ccccc12", "Potency": "8.91 µM (active)"}, {"compound": "CCOC(=O)c1ccc(N2N=C(C)/C(=C/C=C/c3ccco3)C2=O)cc1", "Potency": "6.31 µM (active)"}, {"compound": "CSC1=NC(C)(C)C=C(/C=C/c2ccc(Cl)cc2)N1", "Potency": "10 µM (active)"}, {"compound": "O=C(Nc1cccc(S(=O)(=O)NCc2ccco2)c1)c1cc(-c2ccc(F)cc2)nc2ccccc12", "Potency": "inactive"}, {"compound": "Nc1cc[n+](CC(=O)c2ccc3c(c2)OCCO3)cc1", "Potency": "7.08 µM (active)"}, {"compound": "COc1ccc(S(=O)(=O)N2CCc3ccccc32)cc1C(=O)Nc1cccnc1", "Potency": "12.6 µM (active)"}, {"compound": "Cc1ccc(C)c(N2CCN(S(=O)(=O)c3ccc4c(c3)NC(=O)CS4)CC2)c1", "Potency": "11.2 µM (active)"}, {"compound": "O=C(COC(=O)C1C2CC3OC(=O)C1C3C2)Nc1ccccc1", "note": "(stereo unspecified)", "Potency": "inactive"}, {"compound": "CCn1c2ccccc2c2cc(Nc3cc(C)nc4ncnn34)ccc21", "Potency": "0.251 µM (active)"}, {"compound": "CC(C)CC1NC(=S)N(Cc2ccccc2)C1=O", "note": "(stereo unspecified)", "Potency": "5.01 µM (active)"}, {"compound": "O=S1(=O)Nc2c(ccc3cccnc23)-c2ccccc21", "Potency": "1.78 µM (active)"}, {"compound": "Cn1c(CCN2CCCC2)nc2cc(NS(=O)(=O)c3ccccc3)ccc21", "Potency": "3.55 µM (active)"}, {"compound": "Fc1ccc(Nc2nc(N3CCOCC3)nc(N3CCOCC3)n2)cc1", "Potency": "14.1 µM (active)"}, {"compound": "c1ccc(SCc2cn(C[C@H]3CC[C@@H]([C@@H]4CC[C@H](Cn5cc(CSc6ccccc6)nn5)O4)O3)nn2)cc1", "Potency": "14.1 µM (active)"}, {"compound": "CCc1noc(C)c1C(=O)NC1CC(C)(C)Cc2c1cnn2-c1ccccc1", "note": "(stereo unspecified)", "Potency": "15.8 µM (active)"}, {"compound": "CCOc1ccc(S(=O)(=O)Nc2cc(S(=O)(=O)N(CC)CC)ccc2N2CCCC2)cc1", "Potency": "2.51 µM (active)"}, {"compound": "O=c1c(Cl)c(Cl)cnn1Cc1nnc(-c2ccc(Cl)cc2)o1", "Potency": "14.1 µM (active)"}, {"compound": "CC(=O)Nc1cccc(Oc2ncnc3scc(-c4ccc(C(C)C)cc4)c23)c1", "Potency": "11.2 µM (active)"}, {"compound": "COc1ccc(CCNC(=O)c2cc3c(=O)n4cccc(C)c4nc3n(Cc3ccco3)c2=N)cc1OC", "Potency": "12.6 µM (active)"}, {"compound": "Cc1ccc(-n2cc(CN3CCC(CO)(Cc4cccc(C(F)(F)F)c4)CC3)cn2)cc1", "Potency": "7.94 µM (active)"}, {"compound": "Cc1ccc(-c2nc(-c3cccnc3)sc2CC(=O)Nc2ccc(C)c(Cl)c2)cc1", "Potency": "4.47 µM (active)"}, {"compound": "COc1cnc(-c2ccccn2)nc1Oc1ccc(C(C)(C)C)cc1", "Potency": "4.47 µM (active)"}, {"compound": "N=C1S/C(=C\\c2ccco2)C(=O)N1c1nccs1", "Potency": "14.1 µM (active)"}, {"compound": "O=C1C(=O)c2ccccc2C(O)=C1c1cccc([N+](=O)[O-])c1", "Potency": "12.6 µM (active)"}, {"compound": "Cc1cccc2c1NC(=O)/C2=C\\C(=O)c1cccs1", "Potency": "inactive"}, {"compound": "Cc1ccc(-c2csc(SCC(=O)c3c(N)n(C4CC4)c(=O)[nH]c3=O)n2)cc1", "Potency": "inactive"}, {"compound": "CCc1ccc(/C=N/n2c(C)cc(C)c(C#N)c2=O)cc1", "Potency": "6.31 µM (active)"}, {"compound": "CSc1ccc(CNC(=O)C(C)n2nc(C)c3c(C)n(-c4ccccc4)nc3c2=O)cc1", "note": "(stereo unspecified)", "Potency": "14.1 µM (active)"}, {"compound": "Cc1cccc(NC(=O)Cc2coc3ccc4ccccc4c23)n1", "Potency": "12.6 µM (active)"}, {"compound": "CSc1nnc(C)c(=O)[nH]1", "Potency": "inactive"}, {"compound": "Cc1ccccc1-n1nc2c(c1NC(=O)C1CCCC1)CS(=O)(=O)C2", "Potency": "inactive"}, {"compound": "CCOCCCn1c(C)nc2c(c1=O)c1nc3ccccc3nc1n2CCC1=CCCCC1", "Potency": "7.08 µM (active)"}, {"compound": "N#CCc1ccc(C(=O)c2ccccc2F)s1", "Potency": "inactive"}, {"compound": "COc1ccc(C)cc1S(=O)(=O)N1CCN(S(=O)(=O)c2cc(C(=O)O)ccc2C)CC1", "Potency": "11.2 µM (active)"}, {"compound": "O=C(c1ccc(Br)o1)N1CCN(c2ccc3nnc(-c4ccccc4)n3n2)CC1", "Potency": "12.6 µM (active)"}, {"compound": "COc1cc(/C=C/C(=O)Nc2cccnc2)cc(OC)c1OC", "Potency": "14.1 µM (active)"}, {"compound": "CCOc1cccc2sc(NC(=O)CCS(=O)(=O)c3ccccc3)nc12", "Potency": "11.2 µM (active)"}, {"compound": "C(=N\\N(c1ccccc1)c1ccccc1)/c1ccccn1", "Potency": "inactive"}, {"compound": "CN(C)c1ccc2nc3ccc(=[N+](C)C)cc-3sc2c1", "Potency": "0.0794 µM (active)"}, {"compound": "O=C(CSc1c2c(nc3ccc(Cl)cc13)CCCC2)NCCCN1CCOCC1", "Potency": "12.6 µM (active)"}, {"compound": "O=C(CSc1nc2cc([N+](=O)[O-])ccc2n1-c1ccccc1)NCc1ccc2c(c1)OCO2", "Potency": "11.2 µM (active)"}, {"compound": "CCC(=O)N1CCc2cc(S(=O)(=O)N3CCN(c4cc(Cl)ccc4C)CC3)ccc21", "Potency": "inactive"}, {"compound": "CCN(CC)S(=O)(=O)c1ccc(N2CCOCC2)c(NC(=O)C2CSC3(C)CCC(=O)N23)c1", "note": "(stereo unspecified)", "Potency": "14.1 µM (active)"}, {"compound": "Cn1c(=O)c([N+](=O)[O-])c(-n2ccnc2)c2ccccc21", "Potency": "12.6 µM (active)"}, {"compound": "O=C(COc1ccccc1)Nc1nnc(-c2ccc(F)cc2)o1", "Potency": "inactive"}]}]}
